Assay outcomes: PubChem BioAssay, National Center for Advancing Translational Sciences (NCATS)
Compounds with a hit are over-represented: about 3.8% of the library has one in this group of screens.
TGFb inhibitor: TGF-b pathway inhibition; HepG2 CAGA-GFP TGF-b/SMAD3 reporter, GFP fluorescence, 18 h; TGF-beta stimulated, 500 pg/mL final; Potency, µM (top dose mostly 46.1 µM), for the others: at the highest dose activity, negative = inhibition, most hits filed as inhibitors; 1.2% of 410,000 active; AID 588855; note: % is set by controls: 0 for no effect and ±100 for the full control effect; nearly all actives have a fitted effect of over 65% in size
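Read-out: total well GFP (ex488/em500-530) summed from mean per-cell fluorescence. Cells: HEPG2 CAGA-GFP, 1% FBS DMEM, 18 h at 37 degrees C with 500 pg/mL final TGF-beta. Unstimulated wells served as the full-inhibition control; stimulated DMSO wells = 0%.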
ATXN2 expr inh: ATXN2 expression inhibition; HEK-293 ATXN2-luciferase reporter, luminescence, 24 h; Potency, µM (doses to about 57 µM), for the others: at the highest dose activity change, negative = inhibition, actives largely listed as inhibitors; 0.72% of 360,000 active; note: % is set by controls: 0 for no effect and ±100 for the full control effect; nearly all actives have a fitted effect of over 55% in size
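qHTS (up to 57 uM final) was run with 24 h compound exposure of reporter cells at 37 °C. Each well was multiplexed: SteadyGlo luminescence measured ATXN2-luciferase expression after a fluorogenic Gly-Phe-AFC viability readout (25 uM final).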
S2 tox: cell viability loss in ATXN counter-screen; S2 cells (HEK-293 line with an ATXN2-luciferase reporter) viability, CellTiter-Fluor protease fluorescence, 24 h; Potency, µM (top dose mostly 56.7 µM), hits mostly cytotoxic; 0.49% of 400,000 active; AID 651635; note: nearly all actives have a fitted effect of over 40% in size
HT1080 IDH1KD tx: HT-1080 IDH1 knockdown cell toxicity (counter line); Potency, µM (doses to about 46.1 µM), for the others: at the highest dose activity, negative = toxicity, most hits filed as cytotoxic; 2% of 360,000 active; AID 686971; HT-1080 IDH1 knockdown viability, ATP luminescence, 48 h;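 note: 0% = DMSO wells and -100% = cell-free medium wells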
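IDH1KD HT-1080 cells, 750/well, RPMI + 5% FBS; compound pinned after 2 h settling; 48 h, 37 °C; CellTiter-Glo luminescence; % activity normalised to DMSO and no-cell wells; curves fitted, classed by r2 and efficacy.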
HT1080-NT tox: kills 2HG-producing HT-1080-NT fibrosarcoma cells. HT-1080-NT fibrosarcoma viability, CellTiter-Glo ATP luminescence, 48 h. Potency, µM (doses to about 46.1 µM), for inactives: at the highest dose activity, negative = less viability, actives largely listed as cytotoxic. 1.6% of 360,000 active. AID 686970;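 note: NT is the 2HG producing partner of a matched IDH1 knockdown line; 0% = DMSO-treated cells and -100% = media-only wells without cells; nearly all actives have a fitted effect of over 55% in size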
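HT-1080-NT; 750 cells/well; 5% FBS RPMI; 48 h compound, 37 degrees C; CellTiter-Glo luminescence; curve fitting and curve-class assignment.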
HepG2 viability: counter-screen for TGF-b inhibitors: cytotoxicity in HepG2 cells. HepG2 CAGA-GFP viability, ATP luminescence, 18 h. Potency, µM (series often up to 46.1 µM), inactives show at the top dose activity change, negative = cytotoxicity, usual class: cytotoxic. 0.76% of 410,000 active
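CellTiter-Glo luminescence gave cytotoxicity after 18 hours at 37 degrees C. The cells were HepG2 CAGA-GFP in 1% FBS DMEM, stimulated with 500 pg/mL TGF-beta after compound addition. %Activity was normalised to no-cell wells (complete cell-killing) and DMSO (no toxicity), and curves were fitted and classified.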
Numbers without * were called inactive; i = inactive; ? = inconclusive; · = no result shown; ! = repeats disagree; [ ] = remark or other dose. Calls come from the whole dose curve; as a rule, active = well fitted curve in the direction sought with a large enough effect; inconclusive = small, poorly fitted or top-dose-only effect, or another doubt; inactive = no such curve, though single readings can be large; an effect the other way counts as inactive or inconclusive. Potency is the fitted concentration of half-maximal effect.

SMILES	TGFb inhibitor	ATXN2 expr inh	S2 tox	HT1080 IDH1KD tx	HT1080-NT tox	HepG2 viability
O=C1C=CC2C3C(=O)N(c4ccccc4)C(=O)C3C1N2Cc1ccccc1 (centres undefined)	2.8µM*	?	6µM*	10µM*	?	13µM*
O=S(=O)(c1ccc(Nc2ccc(-c3ccc4c(c3)OCCO4)nn2)cc1)N1CCCC1	-12%	39%	i	?	16µM*	-15%
COc1ccc(-c2c3c(=O)n(C)c(=O)n(C)c3c3n2-c2ccccc2NC3c2ccccc2OC)cc1 (centres undefined)	?	-21%	i	·	·	-7%
CC(C)c1ccc(NC(=O)Nc2nc(C(N)CCc3ccccc3)cs2)cc1 (centres undefined)	?	28µM*	28µM*	13µM*	?	7.9µM*
CC1COC2(c3ccccc3Cl)c3cc(Cl)ccc3NC(=O)CN12 (centres undefined)	·	4%	i	·	·	·
CCc1cccc(NC(=O)CN2C(=O)CN=C(c3ccccc3F)c3cc(Cl)ccc32)c1	13µM*	·	·	·	·	-55%
O=[N+]([O-])c1cc(C(F)(F)F)c(Cl)c([N+](=O)[O-])c1Nc1ncc(C(F)(F)F)cc1Cl	1.8µM*	·	·	·	·	2.5µM*
CC=CC(C)=CC(C)C(=O)CC(O)CC1CC(=O)NC(=O)C1 (centres undefined)	-25%	·	?	-17%	-14%	-1%
COC(=O)[C@@H](c1ccccc1)C1CCCCN1 (some centres undefined)	-1%	2%	i	20%	24%	3%
O=C1NC(=O)C2(Cc3ccccc3N3CCOCC32)C(=O)N1c1ccccc1 (centres undefined)	-9%	-19%	i	18µM*	?	13%
Cc1nc(-c2cccc(NC(=O)c3ccc(Cl)c(S(=O)(=O)N4CCCC4)c3)c2)cs1	?	·	?	-20%	-8%	-9%
Cc1cccc(N2C(=O)NC(=O)/C(=C\C=C\c3ccco3)C2=O)c1	8.9µM*	?	?	?	?	-38%
COc1ccc(-[n+]2c(-c3ccccc3)cc(-c3ccc(C)cc3)cc2-c2ccccc2)cc1	7.1µM*	?	?	2.6µM*	4.6µM*	-33%
CC1(C)CC/C(=C/c2ccc(Cl)cc2)C1(O)Cn1cncn1 (centres undefined)	·	-9%[116 µM]	i	·	·	·
Cc1ccccc1C(=O)Nc1cc(-c2ccc(Cl)cc2)nn1-c1ccccc1	-2%	1%	?	·	·	-1%
CN1C(=O)NC(=O)/C(=C\C=C\c2ccccc2[N+](=O)[O-])C1=O	11µM*	32µM*	28µM*	12µM*	?	-19%
O=C(CCCCCCCCCCC(=O)NCc1cccnc1)NCc1cccnc1	6%	27%	i	4.6µM*	?	-16%
Clc1cccc(CNCCc2c[nH]c3ccccc23)c1	-9%	-34%	i	16µM*	18µM*	-4%
O=[N+]([O-])/N=C1\NCCN1Cc1ccc(Cl)nc1	·	8%	i	·	·	·
COc1cc(CC(C)N)cc2c1OCO2 (centres undefined)	·	-11%[116 µM]	i	·	·	·
CC(C)CC(N)c1csc(NC(=O)Nc2ccccc2-c2ccccc2)n1 (centres undefined)	?	-27%	25µM*	-21%	?	-97%
CC(C)N(CCC(C(N)=O)(c1ccccc1)c1ccccn1)C(C)C (centres undefined)	-2%	5%	i	2%	?	3%
COc1ccc(C2NCc3ccc4c(c3-n3cccc32)OCO4)cc1O (centres undefined)	?	-3%	i	1.8µM*	?	0%
CC(C)(C)OC(=O)NCc1ccc(CNC(=O)c2[nH]cnc2C(=O)Nc2ccccc2F)cc1	-19%	?	?	-27%	-18%	-36%
CC(CNC(=O)c1ccc(CSc2nc3ccncc3n2Cc2ccc(F)cc2)cc1)c1ccccc1 (centres undefined)	?	-26%	?	·	·	-23%
SMILES	TGFb inhibitor	ATXN2 expr inh	S2 tox	HT1080 IDH1KD tx	HT1080-NT tox	HepG2 viability
O=C(C1CCN(S(=O)(=O)c2ccc(Br)s2)CC1)N1CCN(c2ccc(F)cc2)CC1	-2%	6%	?	·	·	-18%
COc1ccccc1OP(=O)(Nc1ccc(Br)cc1)Oc1ccccc1OC	16µM*	-22%	i	-12%	2%	-79%
C[C@@H]1CC2=CC(=O)CC[C@@H]2[C@H]2CC[C@@]3(C)[C@@H](CC[C@]3(C)O)[C@@H]21	·	-10%	i	·	·	·
C[C@]12CC[C@H]3C(CCC4(O)CC(O)CC[C@]34C=O)C1=CC[C@H]2c1ccc(=O)oc1 (some centres undefined)	?	·	?	5.8µM*	13µM*	7.1µM*
NC(Cc1ccc(F)cc1)c1csc(Nc2ncccn2)n1 (centres undefined)	?	?	i	6.5µM*	5.8µM*	-23%
COC(=O)C1=C(c2cc3ccccc3o2)C[C@@H]2CC[C@H]1N2C(=O)NCc1ccc(C(F)(F)F)cc1	3%	8%	i	?	21µM*	-21%
CC1Oc2cc3c(-c4c(O)cc(O)c5c(O)c6c(cc45)OC(C)C(C)C6=O)c(O)cc(O)c3c(O)c2C(=O)C1C (centres undefined)	14µM*	11µM*	?	8.2µM*	4.6µM*	11µM*
CC(C)N(C(=O)CCl)c1ccccc1	11%	-22%	?	?	3.7µM*	-12%
O=S(=O)(NC1CN2CCC1CC2)c1ccc(Cl)cc1 (centres undefined)	0%	-12%	i	3%	5%	3%
COc1ccc(-n2c(/C=C/c3ccc(O)c(O)c3)nc3ccccc3c2=O)cc1	?	·	·	-9%	-11%	-39%
CCCOc1ccc(C(=O)Nc2ccc(-c3cc4ccccc4oc3=O)c(C)c2)cc1	-28%	?	?	·	·	-22%
COC(=O)c1cn(C(=O)c2cccc3ccccc23)c2ccccc12	8%	·	?	13µM*	12µM*	14%
Cc1ccc(N2C(=O)NC(=O)/C(=C\C=C\c3ccco3)C2=O)cc1	?	10µM*	7.9µM*	?	?	-50%
